We go through 17 compounds from PubChem BioAssay (NCATS).

Results filed as inconclusive are left out. Entries that show only a call come without a potency. Activity calls are given as the source filed them. Unless noted, the call rests on the fitted dose curve; in most records, active means well fitted cell-killing curve with a large enough effect; inconclusive means small, poorly fitted or top-dose-only effect; inactive means flat fitted curve, though single readings scatter.

One test can be described thus: Cell Viability - LYMP1-002 - Assay at 24 hr (AID 993). Further: potency means the concentration at half of the fitted maximal effect. To be noted: LYMP1-002 lymphoblastoid cells viability; series mostly up to 92.2 µM. An outline of the steps: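 Acute toxicity is measured as concentration-dependent loss of cellular ATP in a human lymphoblastoid line (Coriell LYMP1-002) after 24 h treatment in complete medium. ATP is quantified by luciferase luminescence and AC50 derived by Hill modelling.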
Turning to `Nc1cccc2c(N)cccc12`, the Potency result was “inactive”.
Same read-out and setting: with `O=C(NO)c1ccccc1` the entry was “inactive”.
The same measure, in the same setting: the same measure for `Brc1ccccc1-c1ccccc1`: “inactive”; for `O=C(Oc1ccccc1)c1ccccc1O`: “inactive”; for `O=C(c1ccccc1)c1ccccc1`: “inactive”.
Same read-out and setting: the same measure for `CC(C)C(C)(C)C(C)(C)C(C)(C)S`: “inactive”; for `CC(C)(c1ccc(O)cc1)c1ccc(O)cc1`: “inactive”.
`CCCC(=O)c1cc(O)c(O)cc1O`: the Potency result was “inactive”.
The same measure, in the same setting: with `c1ccc2occc2c1` the entry was “inactive”; with `Oc1ccccc1`, “inactive”; with `CC(=O)OC/C=C(C)/C=C/C=C(C)/C=C/C1=C(C)CCCC1(C)C`, “inactive”.
Still for that read-out and setting: the same measure for `CCCCCCCCCCCCCCCC[n+]1ccccc1`: 15.8 µM (active).
Consider `CCCCC(CC)COC(=O)c1ccccc1C(=O)O` (configuration not stated), for which the Potency entry was “inactive”.
In the case of `C1=CC2C3C=CC(C3)C2C1` (configuration not stated), the Potency entry was “inactive”.
On the same count and under the same terms, with `COc1cc(C=O)ccc1O` the entry was “inactive”; with `Nc1ccc(O)cc1`, 39.8 µM (active).

A short description of a further test: Cell Viability - LYMP1-002 - Assay at 40 hr (AID 994). Further: nearly all actives have a fitted effect of over 60% in size. Further: potency means the concentration at half of the fitted maximal effect. The settings on record: LYMP1-002 lymphoblastoid cell viability; series mostly up to 92.2 µM. An outline of the steps: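 Cells are plated at 2500 per well and rested 5 hr at 37 C. Compounds are added and incubated 40 hr at 37 C. CellTiter-Glo reagent is added for 30 min at room temperature before luminescence is read.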
`Nc1cccc2c(N)cccc12`: the Potency entry is “inactive”.
Still for that read-out and setting: with `O=C(NO)c1ccccc1` the entry was “inactive”; with `Brc1ccccc1-c1ccccc1`, “inactive”; with `O=C(Oc1ccccc1)c1ccccc1O`, “inactive”.
Still for that read-out and setting: the same measure for `O=C(c1ccccc1)c1ccccc1`: “inactive”; for `CC(C)C(C)(C)C(C)(C)C(C)(C)S`: “inactive”.
Still for that read-out and setting: the same measure for `CC(C)(c1ccc(O)cc1)c1ccc(O)cc1`: “inactive”.
As for `CCCC(=O)c1cc(O)c(O)cc1O`, the Potency entry is “inactive”.
Same read-out and setting: the same measure for `c1ccc2occc2c1`: “inactive”; for `Oc1ccccc1`: “inactive”; for `CC(=O)OC/C=C(C)/C=C/C=C(C)/C=C/C1=C(C)CCCC1(C)C`: “inactive”.
`CCCCCCCCCCCCCCCC[n+]1ccccc1`: the Potency is 7.94 µM (active).
Turning to `CCCCC(CC)COC(=O)c1ccccc1C(=O)O` (configuration not stated), the Potency result was “inactive”.
`C1=CC2C3C=CC(C3)C2C1` (configuration not stated): the Potency result was “inactive”.
On the same count and under the same terms, the same measure for `COc1cc(C=O)ccc1O`: “inactive”.
Still for that read-out and setting: the same measure for `Nc1ccc(O)cc1`: 50.1 µM (active).

The next test is described as follows: qHTS Assay for Identification of Small Molecule Inducers of Hypoxia Response (AID 2120; active means well fitted curve in the direction sought with a large enough effect in the signal ratio, with a control signal flat, not every such curve was filed as active; the % refers to the signal ratio). The settings on record: hypoxia response reporter cells, beta-lactamase ratio readout; series mostly up to 104 µM. A digest of the protocol:
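Cell-based qHTS for reporter induction: hypoxia response element controlled beta-lactamase in ME-180 cells. Compounds incubated 17 h at 37 degrees C; activity from blue/green (460/530 nm) ratio, inducers ranked by AC50.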
Consider `Nc1cccc2c(N)cccc12`, for which the result was inactive.
On the same count and under the same terms, the same measure for `O=C(NO)c1ccccc1`: “inactive”; for `Brc1ccccc1-c1ccccc1`: “inactive”.
Same read-out and setting: the same measure for `O=C(Oc1ccccc1)c1ccccc1O`: “inactive”.
On the same count and under the same terms, with `O=C(c1ccccc1)c1ccccc1` the entry was “inactive”.
For the compound `CC(C)C(C)(C)C(C)(C)C(C)(C)S`, the outcome was inactive.
Same read-out and setting: the same measure for `CC(C)(c1ccc(O)cc1)c1ccc(O)cc1`: “inactive”.
The same measure, in the same setting: with `CC(C)(C)c1ccc(O)c(O)c1` the entry was “inactive”; with `CCCC(=O)c1cc(O)c(O)cc1O`, “inactive”; with `c1ccc2occc2c1`, “inactive”.
The same measure, in the same setting: the same measure for `Oc1ccccc1`: “inactive”; for `CC(=O)OC/C=C(C)/C=C/C=C(C)/C=C/C1=C(C)CCCC1(C)C`: “inactive”.
For `CCCCC(CC)COC(=O)c1ccccc1C(=O)O` (configuration not stated), the result was inactive.
Still for that read-out and setting: with `C1=CC2C3C=CC(C3)C2C1` (configuration not stated) the entry was “inactive”.
Still for that read-out and setting: the same measure for `COc1cc(C=O)ccc1O`: “inactive”.
